# Compound activity: PubChem BioAssay, several laboratories
# FAS-TE inh = inhibitors of human fatty acid synthase thioesterase domain. 360,000 tested, 0.67% active. recombinant FAS-TE, OMFH fluorogenic substrate, fluorescence endpoint. inhibition, % at 15 µM. AID 602261;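 active means compounds whose normalised, plate-corrected inhibition of enzyme fluorescence in the single-dose primary screen is 50% or more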;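 further: 0% = DMSO with enzyme and 100% = substrate without enzyme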
# SMARCA2 act = increases SMARCA2 function in MMTV reporter cells; MG213 cells, MMTV-luciferase reporter, dexamethasone, overnight; activation, % at 9.1 µM; 370,000 tested, 1% active; in the data active means activation above about 7.8%;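 further: 0% = vehicle wells and 100% = reference activator wells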
# FXN GAA850 act = activators of GAA850 frataxin (FXN) promoter. activation, % at 6 µM. AID 540364. 360,000 tested, 0.56% active. HEK293 lucGAA850 FXN promoter luciferase reporter, 24 h; percent of 10 µM SAHA response;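 active means activation above the average of all compounds screened plus 3 SD, cutoff fixed separately per campaign, cut at about 7.5% in these data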;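 further: 0% = DMSO wells and 100% = 10 µM SAHA wells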
# proKLK7 act = activators of human kallikrein-7 zymogen | activation, % at 7 µM | purified proKLK7, EDANS-DABCYL substrate fluorescence; 100% is mature enzyme control, 0% vehicle | 370,000 tested, 0.9% active | P49862;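 active means activation above the mean of all tested compounds plus 3 SD, computed per campaign excluding outliers beyond control limits, cut at about 13% in these data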
# SMARCA2 act conf = SMARCA2 activation, confirmation screen; shares compounds with SMARCA2 act; MG213 cells, MMTV-luciferase with dexamethasone, luminescence, overnight; MG213 cells expressing E1A, Rb sequestered; DMSO wells 0%, reference activator 100%; 3,500 tested, 30% active; AID 652260; activation, % at 9.1 µM;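 active means activation above its plate's cutoff, the mean activation of tested wells plus 3 SD, cut at about 7.9% in these data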
# GAL4-VP16 Luc = activates GAL4-VP16 luciferase, flagging SMARCA2 activator hits; AID 686939; shares compounds with SMARCA2 act; activation, % at 9.1 µM; HEK293 GAL4-VP16 pG5luc reporter, luciferase luminescence; scaled: DMSO wells 0%, SAHA wells 100%; 3,500 tested, 41% active;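 active means activation above the solvent-only control well mean plus 3 SD, averaged across control plates, cut at about 5.2% in these data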
# An asterisk follows results filed as active; / = no result shown. The list is not random: actives were taken first. Their share in the collection is about 2.9%.
SMILES,FAS-TE inh,SMARCA2 act,FXN GAA850 act,proKLK7 act,SMARCA2 act conf,GAL4-VP16 Luc
c1coc(-c2nnc(-c3ccc4c(c3)OCO4)o2)c1,/,10*,/,-3,8.4*,11*
COc1cccc(N2CCN(c3nc(-c4ccccc4C)cc(=O)[nH]3)CC2)c1,7,13*,2,1,36*,1
CCCN1CCN(C(=O)Cn2ncc3c([nH]c4ccc(C)cc43)c2=O)CC1,-10,-1,1,0,/,/
O=[N+]([O-])c1ccccc1N/N=C\c1ccccc1F,4,9.1*,4,1,8.9*,14*
COc1c(C(=O)NNC(=O)c2ccccc2)csc1Br,-7,16*,0,-1,3,7.0*
COc1ccccc1NC(=O)Nc1cc(C(C)C)ccc1C,-8,0,2,0,/,/
COc1ccc(/C=C2\COc3ccccc3C2=O)cc1OC,0,4,0,0,/,/
Cn1c(=O)c(/C=C/c2ccc(F)cc2)nc2ccccc21,10,-1,5,-5,/,/
O=C(COc1cccc2cccnc12)N1CCc2ccccc2C1,-2,5,0,1,/,/
CC(=O)Nc1cncc(-c2cccc(C(=O)NC3CC3)c2)n1,-8,-1,1,0,/,/
O=C(CS(=O)c1ccc(C(F)(F)F)cc1[N+](=O)[O-])Oc1ccccc1 (stereo unspecified),15,16*,7,0,-15,4
